Source: PubChem BioAssay AID651640 (Broad Institute, 2012)
Out of some 350,000 compounds screened, about 6,000 (1.7%) were called active. Inconclusive results (about 5%) are left out. No stated cut-off is given here; in the data, active means CPE inhibition above about 20% (passing the limit was not always enough); inconclusive means no clear call, values can overlap the other calls; tested in BHK-21 cells. This excerpt belongs to a sample that is enriched for actives.

Test: inhibitors of DENV2 cytopathic effect, primary screen, cell-based, plate reader, single concentration (AID 651640);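 further: 0% = median of neutral control wells and 100% = median of positive control wells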
Settings: DENV2-infected cells, cytopathic effect rescue, at 9.99 µM, stronger effect = higher value

CPE inhibition, active:
CCCC(=O)Nc1ccc2c(c1)C(=O)N(C)C[C@H](OC)[C@@H](C)CN(C(C)=O)[C@H](C)CO2 68%, COC(=O)C1=C(C)N(Cc2cccc(C(F)(F)F)c2)C(=NCc2ccccc2)NC1c1ccc(Cl)cc1 (stereo unspecified) 27.3%, Cc1ccc(S(=O)(=O)N(C)C[C@@H]2Oc3ccc(NC(=O)NC4CCCCC4)cc3C(=O)N([C@@H](C)CO)C[C@H]2C)cc1 23.4%, COc1ccccc1-c1sc2ccccc2c1-c1ccc(Br)nc1 24.6%, COc1ccc(-c2ccc([C@@H]3[C@@H](CO)N4CCCCN(C(=O)NC(C)C)C[C@H]34)cc2)cc1 63.6%, O=C(C[C@H]1CC[C@H]2[C@@H](COC[C@@H](O)CN2S(=O)(=O)c2ccc(Cl)cc2)O1)NCCN1CCCCC1 23.7%, C[C@@H]1CCCCO[C@@H](CN(C)C(=O)C2CCCCC2)[C@H](C)CN([C@H](C)CO)C(=O)c2cc(NC(=O)CCC(F)(F)F)ccc2O1 74.2%, O=C(NCc1ccncc1)c1cccc(NS(=O)(=O)c2ccc(F)c(F)c2)c1 41.4%, C[C@H]1CN([C@@H](C)CO)C(=O)c2cccc(NC(=O)Nc3cccc4ccccc34)c2O[C@@H]1CN(C)C(=O)NC1CCCCC1 43.8%, C[C@@H]1CN([C@H](C)CO)C(=O)Cc2cc(NC(=O)C3CCCCC3)ccc2O[C@@H]1CN(C)Cc1ccc(C(F)(F)F)cc1 31.3%, COc1ccc(S(=O)(=O)N(C)C[C@@H]2OCCCC[C@@H](C)Oc3ccc(NC(=O)c4ccccc4)cc3C(=O)N([C@@H](C)CO)C[C@H]2C)cc1 53.6%, C[C@H]1CN([C@@H](C)CO)C(=O)c2ccccc2-c2ccccc2CO[C@H]1CN(C)S(=O)(=O)c1cccc(C#N)c1 99.5%

CPE inhibition, inactive:
COCC(=O)Nc1ccc2c(c1)[C@@H]1C[C@@H](CC(=O)N3CCN(C)CC3)O[C@H](CO)[C@@H]1O2 2.6%, O=C(C[C@@H]1C=C[C@@H](NC(=O)Nc2cccc(F)c2)[C@H](CO)O1)NCC1CCCCC1 8.16%, CC(C)NC(=O)Nc1cccc2c1O[C@H](CN(C)Cc1ccccc1)[C@H](C)CN([C@H](C)CO)C2=O 1.48%, C=CCn1cc(-c2cccc(C(F)(F)F)c2)cc(C#N)c1=O -0.13%, COC(=O)[C@]12CCCCC=C1N(Cc1ccc3c(c1)OCO3)C(=O)[C@H](CC(=O)N1CCOCC1)C2 8.62%, C[C@@H]1CCCCO[C@@H](CN(C)Cc2ccc3c(c2)OCO3)[C@@H](C)CN([C@@H](C)CO)C(=O)c2cc(NC(=O)Nc3ccccc3)ccc2O1 -0.739%, CC1(C(=O)NCc2ccco2)Cc2c(-c3ccc4c(c3)OCO4)ccnc2O1 (stereo unspecified) 7.65%, COc1ccc(C#Cc2cnc3c(c2)C(=O)N([C@@H](C)CO)C[C@H](C)[C@@H](CN(C)C(C)=O)O3)cc1 2.83%, Cc1ccccc1S(=O)(=O)N1[C@@H](c2cccc(Cl)c2)C(C(=O)OC(C)(C)C)=CC[C@H]1c1ccc(Cl)cc1 -8.63%, CCOC(=O)c1cccc(NC(=O)CCOc2ccccc2)c1 -0.064%, O=C(C[C@@H]1CC[C@H]2[C@@H](COC[C@@H](O)CN2C(=O)c2ccc3c(c2)OCO3)O1)NC1CCCC1 -3.32%, COc1ccc(CNC(=O)COC(=O)CCS(=O)(=O)c2ccc(C)cc2)cc1OC -2.46%, C[C@@H]1CN([C@H](C)CO)C(=O)c2cccc(NC(=O)NC3CCCCC3)c2O[C@@H]1CN(C)CC1CCCCC1 -11%, C[C@H]1CN([C@@H](C)CO)C(=O)c2cc(-c3ccccc3F)cnc2O[C@@H]1CN(C)C -7.94%, O=S(=O)(NC[C@H]1[C@@H](c2ccccc2)[C@@H](CO)N1CC1CC1)c1ccccc1 8.65%, C[C@H]1CN([C@@H](C)CO)S(=O)(=O)c2ccc(C#Cc3ccccc3)cc2O[C@@H]1CN(C)C(=O)C1CC1 19.8%, O=C(C[C@@H]1C=C[C@H](NC(=O)CCN2CCCCC2)[C@H](CO)O1)NCc1ccc(Cl)c(Cl)c1 0.258%, CN(C)CC(=O)N[C@H]1CC[C@H](CCNC(=O)Nc2ccc(F)cc2)O[C@H]1CO 6.32%, O=C(C[C@@H]1CC[C@@H]2[C@H](COC[C@H](O)CN2C(=O)c2ccc3c(c2)OCO3)O1)NC1CCCC1 -0.397%, C[C@@H](NC(=O)C[C@@H]1C=C[C@@H](NC(=O)CN2CCOCC2)[C@H](CO)O1)c1ccccc1 -6.9%, CC(C)NC(=O)N1CCCCN2[C@H](CO)[C@@H](c3ccc(Br)cc3)[C@H]2C1 -4.94%, COCC(=O)N(C)C[C@H]1Oc2ncc(-c3ccc(C)cc3)cc2C(=O)N([C@@H](C)CO)C[C@@H]1C 14.3%, C[C@H]1CN([C@@H](C)CO)C(=O)Cc2cc(NC(=O)CCCCCC(=O)Nc3ccccc3N)ccc2O[C@@H]1CN(C)Cc1ccncc1 -3.1%, C[C@@H]1CN([C@@H](C)CO)C(=O)c2cc(N(C)C)ccc2O[C@H]1CN(C)Cc1ccc(C(F)(F)F)cc1 2.48%, C[C@@H]1CCCCO[C@H](CN(C)C(=O)CCC(F)(F)F)[C@H](C)CN([C@H](C)CO)C(=O)c2cc(NC(=O)NC3CCCCC3)ccc2O1 0.687%, Cc1[nH]c2ccccc2c1CC(=O)Nc1ccc(Nc2cccnc2)c(-c2cccc(Cl)c2)c1 -3.53%, C[C@H]1CN([C@@H](C)CO)C(=O)c2cc(C#CCN(C)C)cnc2O[C@H]1CN(C)C(=O)Cc1ccccc1 -2.97%, COCCn1c(SCC(=O)Nc2cc(Cl)ccc2OC)nc2c(c1=O)SC(C)C2 (stereo unspecified) 1.59%, CN1c2ccc(Br)cc2[C@@H]2[C@@H](CCN2C(=O)Cc2ccccc2)[C@@H]1CO 0.742%, CCC(=O)N1C[C@H](C)[C@H](OC)CN(C)C(=O)c2ccc(NC(=O)Nc3ccccc3)cc2OC[C@H]1C -7.71%, Nc1nc(SCC(=O)Nc2cc(C(F)(F)F)ccc2Cl)[nH]c(=O)c1NC(=O)c1ccco1 -1.74%, COC(=O)[C@@H]1[C@@H](CO)[C@@H]2Cn3c(ccc(C4=CCCC4)c3=O)[C@@H]2N1Cc1cncnc1 -0.488%, O=C1O[C@@H](c2ccccc2)[C@@H](c2ccccc2)N2[C@@H](c3ccccc3OCCO)[C@]3(C(=O)Nc4ccccc43)[C@@H](C(=O)N3CCCCCCC3)[C@H]12 0.314%, CO[C@@H]1CN(C)C(=O)c2ccc(NC(=O)c3ccccn3)cc2OC[C@@H](C)N(C(=O)C2CCCCC2)C[C@H]1C -2.92%, O=C(Cc1ccccn1)N1CC(=O)N2[C@H](C1)[C@@H](c1ccc(-c3ccccc3)cc1)[C@@H]2CO 4.12%, COc1ccc2c3c([nH]c2c1)[C@H](CO)N(Cc1cccc(F)c1)CC31CCN(CC2CC2)CC1 -32.6%, C[C@@H]1CCCCO[C@@H](CN(C)C(=O)NC2CCCCC2)[C@@H](C)CN([C@H](C)CO)C(=O)c2cc(NC(=O)CCC(F)(F)F)ccc2O1 -1.91%, CC(C)NC(=O)NCC[C@H]1CC[C@@H](NS(=O)(=O)c2ccc(Oc3ccccc3)cc2)[C@@H](CO)O1 -1.61%, CN1OC[C@@H]2CN(C(=O)c3cccc4ccccc34)[C@H](c3ccc(N4CCCCC4)cc3)C[C@@H]21 1.89%, O=C(C[C@@H]1C[C@@H]2c3cc(NS(=O)(=O)c4ccccc4)ccc3O[C@@H]2[C@@H](CO)O1)NC1CCCCC1 9.22%, C[C@H](CO)N1C[C@H](C)[C@@H](CN(C)C(=O)c2ccccc2)OCCCC[C@H](C)Oc2ccc(NC(=O)c3ccccc3)cc2C1=O 13.1%, CCOc1ccccc1Nc1ccc(C(=O)O)cc1[N+](=O)[O-] 2.94%, c1ccc(-c2ccc(C3[C@@H]4CN(Cc5cccnc5)C[C@H]3N4)cc2)cc1 (stereo partly specified) -24.3%, O=C(NCCCN1CCCCC1)C1CC(=O)N(CCc2ccccc2)C1 (stereo unspecified) 4.06%, COc1cccc(S(=O)(=O)N2C[C@@H](O)COC[C@H]3O[C@H](CC(=O)N4CCCCC4)CC[C@@H]32)c1 -9.51%, COc1ccc(NC(=O)N(C)C[C@@H]2Oc3ccc(NS(=O)(=O)c4ccc(OC)cc4)cc3CC(=O)N([C@H](C)CO)C[C@H]2C)cc1 11.3%, COc1cccc(CNC(=O)CCN2C(=S)NC(C)(C)CC2C)c1 (stereo unspecified) 8.33%, Cc1cccc(S(=O)(=O)N2C[C@@H](O)COC[C@H]3O[C@H](CC(=O)N4CCN(C)CC4)CC[C@@H]32)c1 0.654%, CO[C@H](CN(C)S(=O)(=O)c1ccc(Cl)cc1)[C@@H](C)CN(Cc1ccccc1Cl)[C@H](C)CO 2.31%, O=C(c1ccc2c(c1)OCO2)N1CC(=O)N2[C@H](C1)[C@@H](c1ccc(C#Cc3ccccc3)cc1)[C@@H]2CO 11.6%, COc1ccc(C(=O)NCCCN2CCOCC2)cc1Br 8.89%, Cc1cccc(Oc2c([N+](=O)[O-])c(=O)n(C)c3ccccc23)c1 -2.07%, O=C(CN1CCOCC1)Nc1ccccc1 1.83%, CC(=O)N1[C@H](CO)[C@H](c2ccccc2)C12CN(C(=O)c1ccccn1)C2 3.27%
